# Experimental data from the supplement of paper PMC8728848.
# About 410 targets per protein were measured; listed, in parts, are those with the strongest signals and a random draw of the rest.
# B1: SSR1 (Sclerotium rolfsii), A0A0M3KL30 (protein)
# chain: TYKITVRVYQTNPDAFFHPVEKTVWKYANGGTWTITDDQHVLTMGGSGTSGTLRFHADNGESFTATFGVHNYKRWCDIVTNLAADETGMVINQQYYSQKNREEARERQLSNYQVKNAKGRNFQIVYTEAEGNDLHANLIIG
# Key:
# Assay in all cases: glycan array binding signal (z-score within array); higher = stronger binding
# Settings in all cases: glycan notation: IUPAC condensed, linker removed
# [1] = target: GlcNAc(a1-4)Gal(b1-4)GlcNAc(b1-3)Gal(b1-4)GlcNAc(b1-3)Gal(b1-4)GlcNAc
# In short: (§1)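 Glycan array binding is given as a within-array Z-score, which can be read as non-binding when negative. The arrays, 3228 of them, came from the Consortium for Functional Glycomics database and were retained only where the protein sequence was available. Z-scores were averaged across arrays of the same protein sequence at different concentrations or buffers and across linkers.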
# [2] = target: GlcNAc(a1-4)Gal(b1-4)GlcNAc(b1-3)Gal(b1-4)[Fuc(a1-3)]GlcNAc(b1-3)Gal(b1-4)[Fuc(a1-3)]GlcNAc
# In short: as §1
# [3] = target: GlcNAc(b1-2)Man(a1-3)[GlcNAc(b1-2)Man(a1-6)]Man(b1-4)GlcNAc(b1-4)GlcNAc
# In short: as §1
# [4] = target: GlcNAc(b1-2)[GlcNAc(b1-4)]Man(a1-3)[GlcNAc(b1-2)Man(a1-6)]Man(b1-4)GlcNAc(b1-4)GlcNAc
# In short: as §1
# [5] = target: GlcNAc(b1-2)[GlcNAc(b1-6)]Man(a1-6)[GlcNAc(b1-2)Man(a1-3)]Man(b1-4)GlcNAc(b1-4)GlcNAc
# In short: as §1
# [6] = target: GlcNAc(b1-2)[GlcNAc(b1-6)]Man(a1-6)[GlcNAc(b1-2)Man(a1-3)]Man(b1-4)GlcNAc(b1-4)[Fuc(a1-6)]GlcNAc
# In short: as §1
# [7] = target: GlcNAc(b1-3)Gal(b1-4)GlcNAc(b1-2)[GlcNAc(b1-3)Gal(b1-4)GlcNAc(b1-6)]Man(a1-6)[GlcNAc(b1-3)Gal(b1-4)GlcNAc(b1-2)Man(a1-3)]Man(b1-4)GlcNAc(b1-4)GlcNAc
# In short: as §1
# [8] = target: GlcNAc(b1-3)Gal(b1-4)GlcNAc(b1-6)[GlcNAc(b1-3)]Gal(b1-4)GlcNAc
# In short: as §1
# [9] = target: GlcNAc(b1-3)GalNAc
# In short: as §1
# [10] = target: GlcNAc(b1-6)GalNAc
# In short: as §1
# [11] = target: Man(a1-2)Man(a1-3)[Man(a1-2)Man(a1-6)]Man(a1-6)[Man(a1-2)Man(a1-2)Man(a1-3)]Man(b1-4)GlcNAc(b1-4)GlcNAc
# In short: as §1
# [12] = target: Man(a1-2)Man(a1-6)[Man(a1-3)]Man(a1-6)[Man(a1-2)Man(a1-2)Man(a1-3)]Man
# In short: as §1
# [13] = target: Neu5Ac(a2-3)Gal(b1-3)GalNAc(b1-4)Gal(b1-4)Glc
# In short: as §1
# [14] = target: Neu5Ac(a2-3)Gal(b1-3)GlcNAc(b1-3)Gal(b1-4)GlcNAc
# In short: as §1
# [15] = target: Neu5Ac(a2-3)Gal(b1-3)[Fuc(a1-4)]GlcNAc
# In short: as §1
# [16] = target: Neu5Ac(a2-3)Gal(b1-4)GlcNAc(b1-2)Man
# In short: as §1
# [17] = target: Neu5Ac(a2-3)Gal(b1-4)GlcNAc(b1-3)Gal(b1-4)GlcNAc(b1-3)GalNAc
# In short: as §1
# [18] = target: Neu5Ac(a2-3)Gal(b1-4)GlcNAc(b1-3)Gal(b1-4)GlcNAc(b1-6)[Gal(b1-3)]GalNAc
# In short: as §1
# [19] = target: Neu5Ac(a2-3)Gal(b1-4)GlcNAc(b1-6)GalNAc
# In short: as §1
# [20] = target: Neu5Ac(a2-3)Gal(b1-4)[Fuc(a1-3)]GlcNAc(b1-2)Man
# In short: as §1
# [21] = target: Neu5Ac(a2-3)Gal(b1-4)[Fuc(a1-3)]GlcNAc(b1-3)Gal
# In short: as §1
# [22] = target: Neu5Ac(a2-3)Gal(b1-4)[Fuc(a1-3)]GlcNAc(b1-3)Gal(b1-4)GlcNAc
# In short: as §1
# [23] = target: Neu5Ac(a2-3)Gal6S(b1-4)[Fuc(a1-3)]GlcNAc
# In short: as §1
# [24] = target: Neu5Ac(a2-6)Gal(b1-4)GlcNAc(b1-2)Man(a1-3)Man(b1-4)GlcNAc(b1-4)GlcNAc
# In short: as §1
# [25] = target: Neu5Ac(a2-6)Gal(b1-4)GlcNAc(b1-2)Man(a1-3)[Neu5Ac(a2-3)Gal(b1-4)GlcNAc(b1-2)Man(a1-6)]Man(b1-4)GlcNAc(b1-4)GlcNAc
# In short: as §1
# [26] = target: Neu5Ac(a2-6)Gal(b1-4)GlcNAc(b1-3)[Neu5Ac(a2-6)Gal(b1-4)GlcNAc(b1-6)]GalNAc
# In short: as §1
# [27] = target: Neu5Ac9Ac(a2-3)Gal(b1-4)GlcNAc
# In short: as §1
# [28] = target: Neu5Gc(a2-3)Gal(b1-3)GlcNAc
# In short: as §1
# [29] = target: Neu5Gc(a2-3)Gal(b1-4)Glc
# In short: as §1
binder,measurement,setting,value
B1,glycan array binding signal (z-score),[1],6.33
same,glycan array binding signal (z-score),[2],3.01
same,glycan array binding signal (z-score),[3],5.28
same,glycan array binding signal (z-score),[4],3.04
same,glycan array binding signal (z-score),[5],3.93
same,glycan array binding signal (z-score),[6],3.66
same,glycan array binding signal (z-score),[7],1.32
same,glycan array binding signal (z-score),[8],0.953
same,glycan array binding signal (z-score),[9],0.954
same,glycan array binding signal (z-score),[10],1.03
same,glycan array binding signal (z-score),[11],-0.548
same,glycan array binding signal (z-score),[12],-0.348
same,glycan array binding signal (z-score),[13],-0.271
same,glycan array binding signal (z-score),[14],-0.343
same,glycan array binding signal (z-score),[15],-0.341
same,glycan array binding signal (z-score),[16],-0.313
same,glycan array binding signal (z-score),[17],0.407
same,glycan array binding signal (z-score),[18],1.06
same,glycan array binding signal (z-score),[19],-0.334
same,glycan array binding signal (z-score),[20],-0.374
same,glycan array binding signal (z-score),[21],-0.342
same,glycan array binding signal (z-score),[22],-0.324
same,glycan array binding signal (z-score),[23],-0.349
same,glycan array binding signal (z-score),[24],-0.341
same,glycan array binding signal (z-score),[25],-0.339
same,glycan array binding signal (z-score),[26],-0.297
same,glycan array binding signal (z-score),[27],-0.27
same,glycan array binding signal (z-score),[28],-0.329
same,glycan array binding signal (z-score),[29],-0.278
